The values below come from ChEMBL document CHEMBL3988442, “University of Dundee, Small-Polar-MMV Screening Library” (2021).

Set-up in all cases: scale not given: direction of the effect not stated beside the values
For assay [1], the target named is Protein translocase subunit SecA (Escherichia coli (strain K12)) (UniProt P10408). In words: Assay to Identify E. coli SecA ATPase Inhibitors. The assay is classed as functional. The conditions noted are these: 30 µM.
Assay [2] concerns the target T1, Ubiquitin-activating enzyme e1, putative (Leishmania donovani (strain BPK282A1)) (UniProt E9BSI1).
T1 sequence (whole entry): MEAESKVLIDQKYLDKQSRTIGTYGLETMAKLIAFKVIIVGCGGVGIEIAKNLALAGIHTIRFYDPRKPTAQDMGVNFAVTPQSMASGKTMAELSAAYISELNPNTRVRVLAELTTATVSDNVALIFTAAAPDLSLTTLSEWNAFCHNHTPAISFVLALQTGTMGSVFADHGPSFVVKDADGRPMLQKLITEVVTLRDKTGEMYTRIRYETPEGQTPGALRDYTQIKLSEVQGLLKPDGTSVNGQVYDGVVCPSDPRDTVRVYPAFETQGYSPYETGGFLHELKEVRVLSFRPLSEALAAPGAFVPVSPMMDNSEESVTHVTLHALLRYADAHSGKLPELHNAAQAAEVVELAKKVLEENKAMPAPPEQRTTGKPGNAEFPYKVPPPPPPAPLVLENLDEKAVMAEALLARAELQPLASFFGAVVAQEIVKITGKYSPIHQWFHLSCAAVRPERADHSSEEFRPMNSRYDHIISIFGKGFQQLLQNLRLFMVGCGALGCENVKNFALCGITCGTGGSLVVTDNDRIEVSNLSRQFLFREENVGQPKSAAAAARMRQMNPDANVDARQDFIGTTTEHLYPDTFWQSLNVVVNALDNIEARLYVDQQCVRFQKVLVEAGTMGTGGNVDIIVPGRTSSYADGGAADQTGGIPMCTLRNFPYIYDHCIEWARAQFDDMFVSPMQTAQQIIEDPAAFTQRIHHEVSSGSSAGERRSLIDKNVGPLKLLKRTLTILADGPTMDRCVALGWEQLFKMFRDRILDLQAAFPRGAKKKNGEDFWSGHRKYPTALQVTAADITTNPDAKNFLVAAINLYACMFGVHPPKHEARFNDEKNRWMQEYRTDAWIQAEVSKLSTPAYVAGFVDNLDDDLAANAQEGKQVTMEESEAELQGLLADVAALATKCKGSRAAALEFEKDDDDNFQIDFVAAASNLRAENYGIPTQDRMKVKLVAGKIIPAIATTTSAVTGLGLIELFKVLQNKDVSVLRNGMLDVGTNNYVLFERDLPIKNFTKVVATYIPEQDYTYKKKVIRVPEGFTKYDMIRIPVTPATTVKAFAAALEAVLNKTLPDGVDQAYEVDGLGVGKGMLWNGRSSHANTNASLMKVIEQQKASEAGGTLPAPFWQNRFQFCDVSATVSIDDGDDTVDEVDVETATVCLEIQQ
In words: Leishmania donovani Ubiquitin Activating Enzyme (LdE1). The assay is classed as functional. As to conditions: 30 µM.

In assay [3] the target is T2, Aspartate--tRNA(Asp/Asn) ligase (Mycobacterium tuberculosis (strain ATCC 25618 / H37Rv)) (UniProt P9WFW3). Note: in the data most compounds retested in dose-response had high values.
T2 sequence (whole entry): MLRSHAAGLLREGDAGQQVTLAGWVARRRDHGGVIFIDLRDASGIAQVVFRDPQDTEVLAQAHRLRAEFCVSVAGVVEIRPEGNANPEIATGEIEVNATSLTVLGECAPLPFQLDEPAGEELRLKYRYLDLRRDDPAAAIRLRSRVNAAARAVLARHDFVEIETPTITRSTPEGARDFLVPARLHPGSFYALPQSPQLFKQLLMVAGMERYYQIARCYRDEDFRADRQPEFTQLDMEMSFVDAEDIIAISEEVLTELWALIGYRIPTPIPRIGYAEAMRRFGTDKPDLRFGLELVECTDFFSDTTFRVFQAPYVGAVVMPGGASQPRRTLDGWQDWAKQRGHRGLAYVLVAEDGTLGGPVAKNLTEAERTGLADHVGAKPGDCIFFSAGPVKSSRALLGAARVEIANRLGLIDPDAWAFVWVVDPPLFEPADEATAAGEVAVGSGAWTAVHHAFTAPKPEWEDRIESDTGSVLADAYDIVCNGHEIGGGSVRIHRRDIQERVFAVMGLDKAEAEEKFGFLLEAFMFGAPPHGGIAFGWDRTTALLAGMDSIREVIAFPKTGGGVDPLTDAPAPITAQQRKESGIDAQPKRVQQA
In words: Assay for Asp RNA synthetase-1 from Mycobacterium tuberculosis. The assay is classed as functional. The conditions noted are these: 30 µM.

Assay [4] deals with AMP-activated protein kinase, AMPK (Homo sapiens) (UniProt P54646+O43741+P54619+Q9UGJ0+Q9Y478+Q13131+Q9UGI9). Nature of the assay: AMP-dependent Kinase enzyme assay. An in vitro enzyme assay that detects ADP turnover that is directly proportional to AMPK activity. This uses naive AMPK that is activated during the assay with MK-8722. Format: functional. The conditions noted are these: 30 µM.

Assay [5] has as its target Sialic acid-binding Ig-like lectin 9 (Homo sapiens) (UniProt Q9Y336). In words: Hs-Siglec9 ALPHAscreen SOP 20170721. As to conditions: 10 µM. For orientation: In Alpha technology, singlet oxygen from a donor bead excites a nearby acceptor bead.
Another assay relates to Trypanosoma cruzi. In words: Trypanosoma cruzi phosphomannomutase and mannose-1-phosphate guanylyltransferase assay. The assay is classed as functional. The conditions noted are these: 10 µM.
In assay [6] the target is T3, Arginase-2, mitochondrial (Homo sapiens) (UniProt P78540).
T3 sequence (whole entry): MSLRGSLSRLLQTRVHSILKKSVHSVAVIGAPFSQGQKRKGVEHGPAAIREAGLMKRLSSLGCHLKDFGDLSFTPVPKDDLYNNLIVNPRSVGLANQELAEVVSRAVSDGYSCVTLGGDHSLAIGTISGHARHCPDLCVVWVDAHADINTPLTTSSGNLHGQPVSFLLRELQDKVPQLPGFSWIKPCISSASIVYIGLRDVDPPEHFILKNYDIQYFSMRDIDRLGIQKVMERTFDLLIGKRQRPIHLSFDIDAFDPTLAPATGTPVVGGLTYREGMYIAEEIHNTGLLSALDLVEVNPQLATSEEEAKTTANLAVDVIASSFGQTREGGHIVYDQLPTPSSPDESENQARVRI
Nature of the assay: in vitro enzyme assay to detect the production of urea directly proportional to the activity of Arginase II. Note: in the data most compounds retested in dose-response had high values. The assay is classed as functional. As to conditions: 33.3 µM.

Assay [7] deals with T4, Proteasome subunit beta (Trypanosoma cruzi) (UniProt O96673).
T4 sequence (whole entry): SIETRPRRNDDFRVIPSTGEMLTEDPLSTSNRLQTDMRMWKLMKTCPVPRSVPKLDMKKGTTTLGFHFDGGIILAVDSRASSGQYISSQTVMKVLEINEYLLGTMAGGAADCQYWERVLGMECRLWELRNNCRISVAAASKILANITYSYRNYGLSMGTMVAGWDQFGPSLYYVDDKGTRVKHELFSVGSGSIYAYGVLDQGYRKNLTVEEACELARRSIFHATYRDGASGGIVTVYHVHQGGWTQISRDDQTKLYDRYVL
Nature of the assay: Trypanosoma cruzi proteasome chymotrypsin-like activity (TcProtChymo) assay. Note: in the data most compounds retested in dose-response had high values. The assay is classed as functional. The conditions noted are these: 9.37 µM.

A further assay is filed under the species Homo sapiens. In words: To identify inhibition of the IFN signalling (Jak-Stat) pathway via expression of an eGFP reporter gene under the control of an IFN-stimulated response element (ISRE) containing MxA promoter. The assay is classed as functional. The conditions noted are these: 30 µM. For orientation: Reporter assays use an easily measured gene product as a stand-in for the process of interest.

Assay [8] addresses Shiga toxin 2 (Escherichia coli O157:H7) (UniProt P09385+P09386). In words: E. coli 0.157:H7 Shiga Toxin SOP - stx2 screening assay. The conditions noted are these: 30 µM. Format: functional.
In assay [9] the target is T5, Tyrosyl-tRNA synthetase, putative (Trypanosoma cruzi (strain CL Brener)) (UniProt Q4DSP6).
T5 sequence (whole entry): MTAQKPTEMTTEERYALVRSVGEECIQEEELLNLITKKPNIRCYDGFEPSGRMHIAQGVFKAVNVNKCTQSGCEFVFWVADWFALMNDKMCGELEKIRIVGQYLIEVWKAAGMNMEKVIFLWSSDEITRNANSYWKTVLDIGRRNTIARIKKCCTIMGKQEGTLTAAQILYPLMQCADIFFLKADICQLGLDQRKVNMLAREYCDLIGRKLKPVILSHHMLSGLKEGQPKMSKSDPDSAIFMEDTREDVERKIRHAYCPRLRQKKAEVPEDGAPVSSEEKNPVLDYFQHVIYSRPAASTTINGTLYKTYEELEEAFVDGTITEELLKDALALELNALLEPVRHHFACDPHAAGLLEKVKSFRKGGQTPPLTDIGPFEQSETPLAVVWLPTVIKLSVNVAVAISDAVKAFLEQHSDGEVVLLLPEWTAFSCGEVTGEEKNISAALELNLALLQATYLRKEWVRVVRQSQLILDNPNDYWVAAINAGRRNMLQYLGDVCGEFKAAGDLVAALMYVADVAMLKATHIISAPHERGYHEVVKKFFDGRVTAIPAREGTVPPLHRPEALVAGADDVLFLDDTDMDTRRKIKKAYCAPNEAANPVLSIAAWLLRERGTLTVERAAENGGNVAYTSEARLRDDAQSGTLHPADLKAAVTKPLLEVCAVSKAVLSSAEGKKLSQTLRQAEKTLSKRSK
In words: Trypanosoma cruzi tyrosyl tRNA synthetase (TcYRS) _High Tyrosine SOP. Note: in the data most compounds retested in dose-response had high values. As to conditions: 30 µM. The assay is classed as functional.

Assay [10] has as its target T5, Tyrosyl-tRNA synthetase, putative (Trypanosoma cruzi (strain CL Brener)). In words: Trypanosoma cruzi tyrosyl tRNA synthetase (TcYRS) SOP. Format: functional. The conditions noted are these: 30 µM.
Assay [11] concerns the target Chromo domain-containing protein 1 (Saccharomyces cerevisiae (strain ATCC 204508 / S288c) (Baker's yeast)) (UniProt P32657). In words: ScCHD-1 Enzyme Inhibition Assay. Note: in the data most compounds retested in dose-response had high values. The assay is classed as functional. The conditions noted are these: 30 µM.

For some assays here: Entries with a potency or affinity are not part of this list.

Sequence of Protein translocase subunit SecA (Escherichia coli (strain K12)) (P10408 whole entry): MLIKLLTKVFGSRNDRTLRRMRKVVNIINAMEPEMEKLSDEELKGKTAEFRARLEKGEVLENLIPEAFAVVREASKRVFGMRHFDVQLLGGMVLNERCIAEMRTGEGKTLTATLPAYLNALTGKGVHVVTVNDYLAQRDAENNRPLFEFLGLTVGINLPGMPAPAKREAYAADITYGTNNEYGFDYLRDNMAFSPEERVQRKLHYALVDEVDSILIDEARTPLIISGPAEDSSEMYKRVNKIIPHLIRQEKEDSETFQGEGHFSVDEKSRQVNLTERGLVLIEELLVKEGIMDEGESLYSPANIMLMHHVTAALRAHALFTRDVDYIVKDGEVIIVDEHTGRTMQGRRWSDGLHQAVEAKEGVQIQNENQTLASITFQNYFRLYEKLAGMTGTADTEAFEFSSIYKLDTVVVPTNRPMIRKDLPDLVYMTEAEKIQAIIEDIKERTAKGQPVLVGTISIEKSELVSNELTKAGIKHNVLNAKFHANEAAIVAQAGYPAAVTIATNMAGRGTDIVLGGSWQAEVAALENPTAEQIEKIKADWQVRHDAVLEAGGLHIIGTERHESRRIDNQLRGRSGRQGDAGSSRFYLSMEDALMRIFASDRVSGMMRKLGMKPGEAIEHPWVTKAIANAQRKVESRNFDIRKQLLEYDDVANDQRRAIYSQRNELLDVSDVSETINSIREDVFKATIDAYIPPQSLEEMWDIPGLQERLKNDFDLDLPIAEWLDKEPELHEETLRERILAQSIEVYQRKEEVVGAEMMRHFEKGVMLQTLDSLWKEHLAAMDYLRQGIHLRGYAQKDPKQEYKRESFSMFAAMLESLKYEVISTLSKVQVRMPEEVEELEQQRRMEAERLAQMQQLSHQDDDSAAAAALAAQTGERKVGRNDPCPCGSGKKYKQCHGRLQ
Sequence of Sialic acid-binding Ig-like lectin 9 (Homo sapiens) (Q9Y336 whole entry): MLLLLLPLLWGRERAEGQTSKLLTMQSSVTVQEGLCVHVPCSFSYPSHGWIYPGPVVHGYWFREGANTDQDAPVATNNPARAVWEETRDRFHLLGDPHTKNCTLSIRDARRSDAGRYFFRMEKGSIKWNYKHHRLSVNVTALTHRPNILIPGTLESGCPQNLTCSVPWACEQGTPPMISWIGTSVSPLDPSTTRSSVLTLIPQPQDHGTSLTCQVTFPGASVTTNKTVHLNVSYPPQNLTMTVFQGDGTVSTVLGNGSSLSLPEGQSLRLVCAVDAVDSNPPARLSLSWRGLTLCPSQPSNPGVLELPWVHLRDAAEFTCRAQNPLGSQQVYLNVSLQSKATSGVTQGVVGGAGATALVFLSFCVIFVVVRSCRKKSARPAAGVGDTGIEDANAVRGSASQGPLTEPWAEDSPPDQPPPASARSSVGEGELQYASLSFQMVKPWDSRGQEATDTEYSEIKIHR
Sequence of Chromo domain-containing protein 1 (Saccharomyces cerevisiae (strain ATCC 204508 / S288c) (Baker's yeast)) (P32657 whole entry, the tested form may be a part): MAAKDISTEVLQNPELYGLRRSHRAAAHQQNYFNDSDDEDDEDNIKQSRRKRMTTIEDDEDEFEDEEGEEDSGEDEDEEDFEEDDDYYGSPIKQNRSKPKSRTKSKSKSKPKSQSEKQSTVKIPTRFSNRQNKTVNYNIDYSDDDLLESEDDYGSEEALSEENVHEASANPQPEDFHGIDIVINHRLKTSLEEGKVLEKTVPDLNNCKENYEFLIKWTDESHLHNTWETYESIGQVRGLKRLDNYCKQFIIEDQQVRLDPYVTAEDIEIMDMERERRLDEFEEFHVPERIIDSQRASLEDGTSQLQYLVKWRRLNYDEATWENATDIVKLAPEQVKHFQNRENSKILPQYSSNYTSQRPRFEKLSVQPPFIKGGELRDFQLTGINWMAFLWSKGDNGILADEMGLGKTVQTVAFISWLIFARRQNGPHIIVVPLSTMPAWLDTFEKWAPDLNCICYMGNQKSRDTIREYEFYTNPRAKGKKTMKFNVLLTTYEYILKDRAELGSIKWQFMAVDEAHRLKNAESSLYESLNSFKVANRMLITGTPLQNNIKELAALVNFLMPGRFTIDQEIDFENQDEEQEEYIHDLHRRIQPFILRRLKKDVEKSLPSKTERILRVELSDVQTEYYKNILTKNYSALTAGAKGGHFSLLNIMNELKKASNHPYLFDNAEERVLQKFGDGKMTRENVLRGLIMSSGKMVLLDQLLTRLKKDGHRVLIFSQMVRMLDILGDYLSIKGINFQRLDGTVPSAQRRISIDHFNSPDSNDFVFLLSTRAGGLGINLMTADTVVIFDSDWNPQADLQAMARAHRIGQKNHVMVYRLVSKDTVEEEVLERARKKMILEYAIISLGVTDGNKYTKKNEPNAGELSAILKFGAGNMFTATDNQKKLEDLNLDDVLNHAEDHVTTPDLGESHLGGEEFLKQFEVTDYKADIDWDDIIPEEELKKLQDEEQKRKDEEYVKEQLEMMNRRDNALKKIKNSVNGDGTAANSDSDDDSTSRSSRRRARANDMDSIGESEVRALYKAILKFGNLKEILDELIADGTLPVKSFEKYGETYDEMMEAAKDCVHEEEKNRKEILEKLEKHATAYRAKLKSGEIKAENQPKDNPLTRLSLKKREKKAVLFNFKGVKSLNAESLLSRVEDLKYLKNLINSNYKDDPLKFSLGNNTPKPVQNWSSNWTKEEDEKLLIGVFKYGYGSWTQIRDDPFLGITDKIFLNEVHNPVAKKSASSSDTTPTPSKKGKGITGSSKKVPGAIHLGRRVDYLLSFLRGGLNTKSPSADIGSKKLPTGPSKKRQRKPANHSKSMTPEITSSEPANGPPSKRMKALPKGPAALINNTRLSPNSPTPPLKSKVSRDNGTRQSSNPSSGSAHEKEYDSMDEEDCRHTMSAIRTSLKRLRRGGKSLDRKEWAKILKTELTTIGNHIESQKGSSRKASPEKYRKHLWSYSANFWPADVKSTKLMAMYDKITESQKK

As to `O=C(COc1ccccc1)N1C[C@@H](O)[C@H](N2CCCC2)C1`, the Percent Effect was 0.635% in [1]; 9.46% in [2]; -7.13% in [3]; 3.56% in assay [4]; -3.46% in assay [5]; 3.36% in the assay with Trypanosoma cruzi. Further, the Percent Effect was -6.26% in assay [6]; 10.8% in assay [7]; 1.48% in the assay listed under Homo sapiens; -14.2% in [8]; -1.07% in assay [9]; 3.9% in assay [10]. Besides, the Percent Effect in assay [11] is -22%.
For `COc1ccc2c(ccn2CCN)c1`, the Percent Effect in assay [1] is -4.08%; in [2] it was -49.3%; in [3], -3.77%; in assay [4] it was -2.79%; in assay [5], 5.94%; in the assay with Trypanosoma cruzi, -0.982%. Besides, the Percent Effect in assay [6] is 0.176%; in assay [7] it was 6.65%; in the assay listed under Homo sapiens, 19%; in assay [8] it was -17.9%; in assay [9], 7.41%; in [10], 10.3%. For the same molecule, the Percent Effect in assay [11] was -4.41%.
For `O=C(NCC1CC1)[C@H]1C[C@@H]2[C@@H](C1)OCCN2Cc1cccnc1`, the Percent Effect in [1] is -2.08%; in assay [2], -5.33%; in assay [3], -0.291%; in assay [4], 6.97%; in [5], 0.812%; with Trypanosoma cruzi, -1.93%. Besides, the Percent Effect in assay [6] is -52.5%; in assay [7], -2.73%; in the assay filed under Homo sapiens, 9.72%; in assay [8], -7.08%; in assay [9] it was -1.04%; in assay [10] it was -5%. Further, the Percent Effect in assay [11] is 4.12%.
Turning to `NCC1(c2cccc(C(F)(F)F)c2)CCOCC1`, the Percent Effect in [1] is -1.6%; in assay [2], 5.41%; in assay [3], 0.69%; in assay [4], -16.1%; in assay [5], -3.19%; in the assay with Trypanosoma cruzi it was -0.781%. The Percent Effect in assay [6] was 25%; in [7], 15.6%; in the assay filed under Homo sapiens it was 7.66%; in assay [8], -1.62%; in [9] it was 7.92%; in assay [10], 18.3%. For the same molecule, in [11], the Percent Effect was determined as 107%.
For `COCCN1C[C@@H]2[C@@H](OC)CCN(Cc3cccc(C)n3)[C@@H]2C1`, the Percent Effect is -1.97% in [1]; 11% in assay [2]; -0.137% in assay [3]; -7.2% in assay [4]; 9.07% in [5]; 6.75% with Trypanosoma cruzi. For the same molecule, the Percent Effect in [6] was -2%; in [7], 12.1%; in the assay filed under Homo sapiens it was -7.05%; in assay [8] it was -22.1%; in assay [9], 7.29%; in assay [10] it was 13.6%. Besides, the Percent Effect in assay [11] is -5.26%.
